Screening results as filed in PubChem.
In the library only some 10% were active in any assay of this set; here they are far more common.
NPR1 antag = Natriuretic polypeptide receptor (hNpr1) antagonism - Primary qHTS; Atrial natriuretic peptide receptor 1 (Homo sapiens), P16066; HEK293 hNpr1 GloSensor cGMP, ANP-stimulated luminescence; Potency, µM (doses to about 46.3 µM), for inactives: at the top dose activity change, negative = inhibition, hits mostly inhibitors; hit rate 1.6% among 76,000; AID 1347048, 2019; calls by dose curve; also: nearly all actives have a fitted effect of over 60% in size
Target sequence (P16066 whole entry, looked up): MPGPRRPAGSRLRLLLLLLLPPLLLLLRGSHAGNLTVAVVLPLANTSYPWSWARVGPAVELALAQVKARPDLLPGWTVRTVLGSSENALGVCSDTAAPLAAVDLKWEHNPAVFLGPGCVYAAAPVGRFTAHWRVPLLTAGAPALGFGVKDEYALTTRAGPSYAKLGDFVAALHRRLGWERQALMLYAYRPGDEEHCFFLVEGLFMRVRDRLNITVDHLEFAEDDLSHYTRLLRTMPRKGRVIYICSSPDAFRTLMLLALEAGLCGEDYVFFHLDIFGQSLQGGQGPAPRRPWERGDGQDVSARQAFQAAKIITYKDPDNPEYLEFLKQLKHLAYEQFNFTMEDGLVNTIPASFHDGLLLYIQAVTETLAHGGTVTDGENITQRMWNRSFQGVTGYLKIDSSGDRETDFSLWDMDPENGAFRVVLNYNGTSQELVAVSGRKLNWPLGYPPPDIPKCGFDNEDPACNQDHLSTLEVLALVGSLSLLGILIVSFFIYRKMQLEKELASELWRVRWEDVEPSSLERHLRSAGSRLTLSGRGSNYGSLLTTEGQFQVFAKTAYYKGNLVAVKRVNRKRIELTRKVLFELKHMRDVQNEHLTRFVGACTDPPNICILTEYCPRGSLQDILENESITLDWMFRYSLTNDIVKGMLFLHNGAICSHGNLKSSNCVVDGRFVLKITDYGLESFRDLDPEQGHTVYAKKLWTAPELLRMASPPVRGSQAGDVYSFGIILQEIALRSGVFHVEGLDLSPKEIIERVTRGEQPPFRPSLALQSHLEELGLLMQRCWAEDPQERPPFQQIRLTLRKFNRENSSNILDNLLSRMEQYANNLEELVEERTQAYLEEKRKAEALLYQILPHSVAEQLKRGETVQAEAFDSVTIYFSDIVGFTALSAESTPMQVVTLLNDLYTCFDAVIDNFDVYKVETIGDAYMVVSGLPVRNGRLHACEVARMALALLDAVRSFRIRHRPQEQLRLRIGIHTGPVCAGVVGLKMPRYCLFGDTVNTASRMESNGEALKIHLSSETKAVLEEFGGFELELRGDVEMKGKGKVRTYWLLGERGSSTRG
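HEK293 cells stably expressing human Npr1 and cGMP GloSensor pGS-40F, loaded 2 h with 2% GloSensor reagent, given compound 30 min at room temperature. Luminescence read before and 20 min after 0.1 nM hNppA.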
FLuc inh = Firefly luciferase inhibition profiling of diverse chemical library using quantitative high-throughput screening. Luciferin 4-monooxygenase (Photinus pyralis), P08659. purified P. pyralis luciferase, luminescence, biochemical. Potency, µM (series often up to 115 µM), most hits filed as inhibitors. hit rate 2.5% among 76,000. AID 1347043, 2019; also: nearly all actives have a fitted effect of over 65% in size
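Biochemical qHTS: compound (6-point titration) added to 10uM D-luciferin plus 10uM ATP in Tris acetate pH 7.5 buffer with Mg, Tween-20 and BSA, then purified enzyme at 10nM; light output imaged.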
GPT2 inhibitor = Primary qHTS assay for inhibitors of Glutamate pyruvate transaminase 2 (GPT2); Recombinant GPT2, coupled pyruvate oxidase/HRP Amplex Red fluorescence; hit rate 0.25% among 100,000; Alanine aminotransferase 2 (Homo sapiens), Q8TD30; Potency, µM (top dose mostly 57.7 µM), for inactives: at the highest dose activity change, negative = inhibition, usual class: inhibitors; also: nearly all actives have a fitted effect of over 60% in size
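Fluorescence of coupled pyruvate oxidase/HRP/Amplex Red system (50uM Amplex, 30 min, dark) reports pyruvate formed by GPT2. Enzyme reaction: 10ng/uL GPT2, 2mM L-alanine, 250uM a-KG, 30 min room temperature, pH 7.5; 50uM AOA control.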
HEK293 tox = Cytotoxic Profiling in HEK 293 Cell Line of Diverse Libraries Using Quantitative High-Throughput Screening; AID 1345083, 2018; hit rate 6.6% among 94,000; Potency, µM (series often up to 115 µM), for inactives: top-dose activity change, negative = cytotoxicity, hits mostly inhibitors; HEK 293 viability, ATP luminescence (CellTiter-Glo), 48-72 h; also: nearly all actives have a fitted effect of over 60% in size
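HEK 293 cells at 250 cells/well were exposed to compounds by pintool transfer for 48 or 72 hr at 37 degree Celsius, 5% CO2. Viability was read as ATP-coupled luminescence with CellTiter-Glo after 10 min at room temperature.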
NIH3T3 tox = Cytotoxic Profiling in NIH 3T3 Cell Line of Diverse Libraries Using Quantitative High-Throughput Screening | NIH 3T3 viability, CellTiter-Glo ATP luminescence, 48-72 h | Potency, µM (doses to about 96.7 µM), for inactives: at the highest dose activity change, negative = cytotoxicity, usual class: inhibitors | hit rate 4.3% among 94,000; also: nearly all actives have a fitted effect of over 55% in size
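Cytotoxicity was measured by CellTiter-Glo ATP luminescence after 48 or 72 h compound exposure at 37 °C. Mouse NIH 3T3 fibroblasts were seeded at 400 cells/well and dosed by 23 nL pin transfer.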
An asterisk follows results filed as active; i = inactive; ? = inconclusive; . = no result given; [ ] = dose if it differs, or a comment. Unless noted, calls follow the shape of the dose curve; as a rule, active = well fitted curve in the direction sought with a large enough effect; inconclusive = small, poorly fitted or top-dose-only effect, or another doubt; inactive = no such curve, though single readings can be large; an effect the other way counts as inactive or inconclusive. % is scaled to controls: 0 for no effect and ±100 for the full control effect; potency is read from the fitted curve at half-maximal effect.

SMILES	NPR1 antag	FLuc inh	GPT2 inhibitor	HEK293 tox	NIH3T3 tox
COc1cccc(CN2CCC3(COc4ccccc4C(=O)N3)C2)c1 (centres undefined)	-20%[70.6 µM]	i	4%[88.5 µM]	89µM*	40µM*
CN(Cc1ccc(-c2ccccc2)cc1)C(=O)Cc1cccc(Cl)c1	?	?	i	63µM*	?
Clc1ccc(CNc2nc(-c3ccccc3)no2)cc1	-30%	16µM*	-12%	?	?
NCc1ccccc1-c1cc(F)cc(F)c1	.	.	-11%[88.5 µM]	-18%[172 µM]	-11%[138 µM]
O=C(Nc1ccc2c(N3CCCC3)ncnc2c1)c1ccc(Br)cc1	-26%	?	i	?	?
CC1CCN(C(=O)CN2C(=O)NC(c3ccccc3)C3=C2COC3=O)CC1 (centres undefined)	6%	i	2%	1%	i
O=C1Nc2ccc(-c3cccc(C(F)(F)F)c3)cc2C(=O)N2CCN(C(=O)COc3ccccc3)C[C@H]12	-5%	i	i	?	?
O=C(CNC(=O)c1ccc(-c2cccc(C(F)(F)F)c2)cc1)NCc1cccc(F)c1	.	.	2%	-29%	?
CC(C)c1noc(CC2CCN(C(=O)c3ccc(C(C)(C)C)cc3)CC2)n1	-4%	i	i	?	-27%
COc1cccc(-c2cc3c(=O)n(CCNC(=O)c4cc(Cl)ccc4F)ccn3n2)c1	?	i	-24%	?	-20%
Cc1ccc(C(=O)N2CCC(n3cc(-c4nc(-c5ccccc5)no4)nn3)CC2)cc1	-21%	i	4%	?	-17%
CC1(COCC2CC2)COc2ccc(C(=O)Nc3ccc(Cl)cc3)cc2N1 (centres undefined)	?	i	-12%[88.5 µM]	28µM*	35µM*
CN(C(=O)Cc1ccc(F)cc1)C1CCCc2ccccc21 (centres undefined)	0%[70.6 µM]	i	i	100µM*	-24%[138 µM]
O=C(Cc1ccccc1Cl)N1CCC(Cc2nc(-c3ccccc3)no2)CC1	?	i	?	?	?
O=c1ncn(CC2CC2)c2ccc(N3CCC(c4ccccc4)CC3)nc12	-2%[70.6 µM]	56µM*	i	?	-22%[138 µM]
O=C(c1ccc(-n2cnnn2)cc1O)N1CCCC(CCc2ccc(F)cc2)C1 (centres undefined)	?	i	-7%	35µM*	?
C[S+](=O)([O-])N1CCC2(C1)C(=NC1CCCC1)NC(=O)N2c1cccnc1 (centres undefined)	23%	i	i	-6%	i
COc1ccc(Nc2ccnc(N3CCN(C(=O)C4CCCC4)CC3)n2)cc1	.	.	i	28µM*	?
COCc1noc(Cn2ncc(N(C)CCc3ccccc3)cc2=O)n1	1%	i	-8%[11.5 µM]	-27%	-13%
O=C(Cc1cccc(F)c1)NC1CCN(c2cc(-c3cccs3)[nH]n2)C1 (centres undefined)	-15%	i	?	?	?
CC(=O)c1ccc(NC(=O)O[C@@H]2CO[C@H]3[C@@H]2OC[C@@H]3NS(=O)(=O)c2ccc(Cl)cc2)cc1	1%	i	2%	?	?
CC1(c2cccnc2)N(Cc2ccccc2)C(=O)OC12CCN(C(=O)c1cnccn1)CC2 (centres undefined)	-9%	i	-24%	-15%	28µM*
O=C(c1ccccc1OCC1CCCNC1)N1CCOCC1 (centres undefined)	0%	i	1%	-1%	4%
O=C(NCC1Cn2cccc2CN1Cc1ccccc1)c1cncc(Br)c1 (centres undefined)	4%	i	-22%	89µM*	?
CCOC(=O)N1CCC(N(C)CC2CCN(CCc3ccc(F)cc3)CC2)CC1	1%	i	i	?	?
SMILES	NPR1 antag	FLuc inh	GPT2 inhibitor	HEK293 tox	NIH3T3 tox
Cc1c(O)cccc1C(=O)N1CCCN(Cc2ccc(F)cc2)C(C(C)C)C1 (centres undefined)	-3%	i	-18%	45µM*	?
CCC[C@H]1CN(Cc2nc(C)no2)C[C@@H]1NC(=O)CCS(C)(=O)=O	2%	i	0%	i	-1%
COCCn1ncc(N2CCCC(CC(=O)NCc3cc(F)cc(F)c3)C2)cc1=O (centres undefined)	1%	i	i	3%	-33%
COc1cccc(-c2cc(C3CCN(C(=O)NC4CCCC4)CC3)[nH]n2)c1	-22%	i	i	?	-16%
O=C(c1ccc(-c2ccc(N3CCSCC3)nc2)cc1)N1CCCCC1	10µM*	?	i	?	35µM*
COc1ccc(F)cc1-c1cccc(C(=O)NCCN[S+](=O)([O-])CCC(F)(F)F)c1	.	.	i	79µM*	?
COc1cccc(Nc2ccc3c(n2)C(C)(C(=O)NC2CCC(O)CC2)CN(C)C3)c1 (centres undefined)	5%[70.6 µM]	i	0%[88.5 µM]	?	-29%[138 µM]
NC(=O)c1cccc(-c2cc3c(cn2)CN(Cc2ccncc2)CCN3)c1	-15%[70.6 µM]	?	5%[88.5 µM]	-17%[172 µM]	?
COCCNC(=O)C1CCN(C(=O)c2ccc(-c3cncnc3)cc2)CC1	.	.	.	1%	-6%
O=c1[nH]nc(OCCCc2ccc(Cl)cc2)c(NCc2cccnc2)c1Br	.	.	3%	.	.
Cc1ccccc1C(C(=O)NC1CCCC1)N(C(=O)Cn1cnc2ccccc21)c1cccc(F)c1 (centres undefined)	.	.	i	.	.
Cn1ncc2c(C(=O)Nc3ccccc3Cl)cc(-c3ccccc3C(F)(F)F)nc21	.	.	.	?	-30%
COc1cccc(Nc2ccnc(-c3nnc(C)n3C3CCCCC3)c2)c1	-25%[70.6 µM]	i	-6%[88.5 µM]	71µM*	89µM*
COc1ccccc1C(=O)NCCn1ccn2nc(-c3ccc(C)c(C)c3)cc2c1=O	-4%	i	i	-26%	-27%
Cc1cccc(OC[C@H]2C[C@@H](NCc3nccn3C)[C@H](O)[C@@H]2O)n1	-2%	i	3%	-5%	i
CC1(c2noc(-c3ccccn3)n2)CCN(C(=O)CCCc2nc3ccccc3s2)CC1	?	i	5%	40µM*	?
COc1ccc2nc3n(c2c1)[C@@H](CNS(=O)(=O)c1ccc(F)cc1)COC3	0%[70.6 µM]	i	i	-29%[172 µM]	?
COc1cccc(-c2ccnc(-c3nnc(C)n3C3CCCCC3)c2)c1	0%[70.6 µM]	i	i	71µM*	89µM*
COCCCNC(=O)CNC(=O)c1ccc(-c2cnc3ccccc3c2)cc1	.	.	.	79µM*	-40%
COc1ccc(F)cc1-c1cccc(C(=O)NCC(=O)NCCc2cccc(F)c2)c1	.	.	.	40µM*	?
c1ccc(-c2[nH]ncc2CN2CCCC(N3CCN(c4ccccc4)CC3)C2)cc1 (centres undefined)	1%	i	i	?	-15%
